# Screens deposited in PubChem BioAssay by University of Kansas High Throughput Screening Laboratory.
# This is a sample that favours compounds with a hit; in the whole collection about 3.6% have one here.
# Pf apPOL inh = Pf-apPOL DNA polymerase inhibition. inhibition, % at 10 µM. 210,000 tested, 0.25% active. Recombinant Pf-apPOL, molecular beacon fluorescence, 1.5 h. AID 1794808
# mHTT-CaM PPI inh = disrupts binding of mutant huntingtin to calmodulin; P42858; AlphaScreen His-mHTT/GST-CaM binding, luminescence; inhibition, % at 15 µM; 190,000 tested, 3.6% active;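 note: 0% = both proteins with DMSO and 100% = one protein alone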
# The depositor's hits bear a star; . = not tested or not shown; ! = not confirmed by another sample. Cut-off read from the data, not from the text of the source: active = inhibition above about 50%; inactive = the rest.
SMILES,Pf apPOL inh,mHTT-CaM PPI inh
CC(C)CCNC(=O)c1c[nH]c2ccc(S(=O)(=O)N3CCc4ccccc43)cc2c1=O,-9,11
N#CCC[C@@H]1CC[C@]2(CCCN(C(=O)c3ccco3)C2)O1,-6,99*
COc1cc(OC)cc(C(=O)N2CCN(C(=O)c3ccc(-c4ccccc4)cc3)CC2)c1,-4,11
COc1ccccc1Nc1nc(-c2ccncc2)cs1,1,11
Fc1ccc(F)c(-c2nc(-c3cccc(-c4ccn[nH]4)c3)no2)c1,0,1
COCC(=O)N1CCCc2ccc(NC(=O)c3cc(C)oc3C)cc21,-3,-8
O=C1CC(c2ccc3c(c2)OCO3)CC2=C1C(c1ccc3c(c1)OCO3)Nc1ccccc1N2 (configuration not stated),-2,27
Cc1cccc(OCC2C[N+]34CCO[B-]3(OCC4)O2)c1 (configuration not stated),1,-1
O=c1c2ccccc2c(-c2ccccc2)nn1-c1cc(N2CCN(CCO)CC2)ccc1[N+](=O)[O-],-4,46
O=C(Cn1cnc([N+](=O)[O-])n1)Nc1cccc(Cl)c1Cl,-1,-3
O=c1cc(CO)oc(C(Nc2ccccn2)c2ccc(F)cc2)c1O (configuration not stated),-2,33
COc1cc(C2C(C#N)=C(N)Oc3n[nH]c(-c4ccc(Cl)s4)c32)ccc1O (configuration not stated),-2,60*
Cn1ccc2c(-c3ccc(F)cc3)cc3c(c21)C1CCC3C1 (configuration not stated),2,22
Cc1cc(C)nc(Nc2nc(C(=O)NCCc3c[nH]c4ccccc34)cs2)n1,-6,86*
CCOc1ccc(C(=O)N2CCC(c3noc(-c4ccccc4C)n3)CC2)cc1OCC,-4,11
Nc1nc(-c2ccc3c(c2)OCO3)cs1,1,8
Cc1ccc(S(=O)(=O)N2CCC(Oc3cccc(C(F)(F)F)c3)CC2)cc1,-10,95*
COc1ccc(C(=O)Nc2c3c(nn2-c2cccc(Cl)c2)CSC3)cc1OC,-5,57*
COc1ccc(S(=O)(=O)Nc2ccccc2NS(=O)(=O)c2ccc(OC)cc2)cc1,3,6
NC1=NC(=O)/C(=C/c2ccc(-c3ccccc3[N+](=O)[O-])o2)S1,-12,59*
NC(=S)Cc1c(Cl)sc2ccc(Cl)cc12,-2,.
CCOCCCNC(=O)c1cnn2c(C)c(Cc3ccc(Cl)cc3)c(C)nc12,-18,65*
C=CCn1c(-c2ccc(OC)c(OC)c2)csc1=Nc1ccccn1,-3,34
O=C(Nc1ccc(Cl)c(Cl)c1)c1ccc(F)c(S(=O)(=O)NC2CCCC2)c1,-3,65*
CC(C)COC(=O)C1C2C=CC3(CN(c4ccccc4Br)C(=O)C13)O2 (configuration not stated),1,-2
SMILES,Pf apPOL inh,mHTT-CaM PPI inh
COCCN=C1Nc2ccccc2NC12CCCN(C(=O)c1ccc(C)nc1)C2 (configuration not stated),-5,2
Cc1cc(C)c(C(=O)N2CCC(CC(=O)NC(c3cccs3)C(C)C)CC2)[nH]1 (configuration not stated),-2,10
CCn1cc(-c2nc(C)c(C(=O)N3CCOCC3)s2)c2cccnc21,0,9
O=C(CSc1ccc(-c2ccccn2)nn1)Nc1ccc(F)c(F)c1,-6,99*
O=C1C(=O)N(Cc2cccc(C(F)(F)F)c2)c2ccccc21,-5,48
COc1ccc(C2NC(=O)NC(C)=C2C(=O)Nc2ccc(F)c(F)c2)cc1OC (configuration not stated),65*!,-1
O=C(Cc1csc(NC(=O)c2ccco2)n1)Nc1ccc(F)c(C(F)(F)F)c1,8,59*
NNC(=O)c1nc(-c2ccc(OC(F)(F)F)cc2)no1,-10,.
CCCCN(CC)S(=O)(=O)c1ccc(C(=O)Nc2nnc(-c3ccccc3OC)o2)cc1,-7,52*
CC(C)n1cc(C2=CCN(S(=O)(=O)Cc3ccc(Cl)cc3)CC2)c2cccnc21,-6,17
O=C1NC(=O)N(Cc2ccc(F)cc2)C(=O)/C1=C\c1cc2c(cc1[N+](=O)[O-])OCO2,3,67*
Cc1c(NC(=O)c2cc([N+](=O)[O-])nn2Cc2ccccc2)c(=O)n(-c2ccccc2)n1C,-11,2
CCOc1c(O)ccc(/C=C2\C(=O)Nc3ccc(Br)cc32)c1[N+](=O)[O-],-23,94*
CN(C(=O)Cc1c[nH]c2ccccc12)C(C(=O)Nc1ccc2c(c1)OCCO2)c1ccccc1 (configuration not stated),-3,42
Cc1nn2c([N+](=O)[O-])c(C)[nH][n+]2c1C(=O)Nc1nc(-c2ccccc2)cs1,-7,5
COc1ccc(-c2cc3nc4c(c(=O)n3[nH]2)CCN(C(=O)c2ccc(C)c(F)c2)C4)cc1,3,32
